Test results from PubChem BioAssay (NCATS).
Several values for one entry are separate records, joined by “and”; a condition that tells them apart may be missing. Equal entries are not always repeated. Records with an inconclusive call do not appear. Activity calls are given as the source filed them. Unless noted, calls come from the whole dose curve; as a rule, active = well fitted curve in the direction sought with a large enough effect; inconclusive = small, poorly fitted or top-dose-only effect, or another doubt; inactive = no such curve, though single readings can be large; an effect the other way counts as inactive or inconclusive.

Columns and labels:
[1] = qHTS assay for small molecule disruptors of the mitochondrial membrane potential - 1 hr assay (AID 651754; calls by dose curve; note: % is set by controls: 0 for no effect and ±100 for the full control effect; nearly all actives have a fitted effect of over 35% in size)
Summary of the method: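 HepG2, 2,000 cells/well, overnight attachment; cpd or DMSO 1 hr, 37C/5% CO2; Mito-MPS dye 30 min, 37C; fluorescence monomer (490/535) and aggregate (540/590).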

[2] = qHTS assay for small molecule disruptors of the mitochondrial membrane potential - 5 hr assay (AID 651755; calls by dose curve; note: % is set by controls: 0 for no effect and ±100 for the full control effect; nearly all actives have a fitted effect of over 40% in size)
Summary of the method: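 HepG2, 2,000 cells/well, overnight attach; cpd or DMSO 5 hr, 37C/5% CO2; Mito-MPS 30 min 37C; fluor 490/535 + 540/590 nm.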

[3] = biological target: Tumor necrosis factor (Homo sapiens) (UniProt P01375); experiment: qHTS assay to identify small molecules that stimulate Tumor Necrosis Factor-alpha (TNF-alpha) secretion (AID 651757; active = well fitted curve in the direction sought with a large enough effect in the signal ratio; the % refers to the signal ratio; note: 0% is about no effect)
Summary of the method: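 Read-out is HTRF, a TR-FRET sandwich of cryptate- and XL665-labeled anti-TNF-alpha antibodies detecting cytokine secreted by THP-1 cells. Cells had been incubated with test compounds at 37 C for 17 hrs beforehand.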

[4] = qHTS assay to identify small molecules that stimulate interleukin-8 (IL-8) secretion (AID 651758; active = well fitted activation curve with a large enough effect in the signal ratio; the % refers to the signal ratio; note: 0% is about no effect)
Summary of the method: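 Secreted IL-8 measured by TR-FRET sandwich (cryptate and XL665 antibodies) from THP-1 cells exposed to compound overnight (16 hrs, 37 C).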

[5] = qHTS assay for environmental chemicals that activate the Aryl hydrocarbon Receptor (AhR) signaling pathway (AID 651777); settings: 1A2-DRE human hepatoma cells, luciferase, 24 h; activation: active compounds read high; note: % of control where 0% means no effect; nearly all actives have a fitted effect of over 15% in size
Summary of the method: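 Concentration–response screening used 1,200 1A2-DRE cells per well, 24 hr compound exposure (37 C, 5% CO2), and One-Glo luminescence as the AhR-driven CYP1A2 reporter signal.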

[6] = biological target: Peroxisome proliferator-activated receptor alpha (Homo sapiens) (UniProt Q07869); experiment: qHTS assay for small molecule agonists of the peroxisome proliferator-activated receptor alpha (PPARalpha) signaling pathway (AID 651778); settings: PathHunter PPARalpha complementation, chemiluminescence, 6 h; active compounds read high; note: % of control where 0% means no effect
Summary of the method: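 Chemiluminescence from complemented enzyme reported PPARalpha activation in cells after 6 hr of compound treatment at 37 C. The detection reagent was incubated for 60 min at room temperature, and compounds were scored as agonists.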

[7] = biological target: Nuclear receptor ROR-gamma (Homo sapiens) (UniProt P51449); experiment: qHTS assay for small molecule antagonists of the retinoid-related orphan receptor gamma (ROR-gamma) signaling pathway (AID 651802);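 note: luciferase reporter luminescence driven by ROR response element; series mostly up to about 92 µM; % is set by controls: 0 for no effect and ±100 for the full control effect; nearly all actives have a fitted effect of over 60% in size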
Summary of the method: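 CHO, TET-inducible ROR + RORE-LUC reporter, 1536-well qHTS. Compound pinned, doxycycline added, 16hr 37C/5% CO2. ONE-Glo, 30 min RT, luminescence; signal drop scored as antagonism.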

[8] = qHTS assay for small molecule agonists of the antioxidant response element (ARE) signaling pathway measured by Nrf2-dependant transcriptional activity (AID 720636; active = well fitted curve in the direction sought with a large enough effect in the repeat runs; an effect the other way counts as inactive or inconclusive;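 note: HepG2 cells with an ARE-driven luciferase reporter; % of control where 0% means no effect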)
Summary of the method: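 Attachment 6 hr at 37 C, then compound versus DMSO vehicle for 16 hr in ARE-luc HepG2 cells (1% dialyzed FBS); luminescence recorded 30 min after ONE-Glo addition at room temperature.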

[9] = qHTS assay for small molecule agonists of the antioxidant response element (ARE) signaling pathway measured by Nrf2-dependant transcriptional activity - cell viability counter screen (AID 720653; active = well fitted curve in the direction sought with a large enough effect in the repeat runs; an effect the other way counts as inactive or inconclusive; note: % is set by controls: 0 for no effect and ±100 for the full control effect); settings: ARE-bla HepG2 viability, CellTiter-Glo ATP luminescence, 16 h; active compounds read low
Summary of the method: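 Cytotoxicity counter screen: intracellular ATP quantified by CellTiter-Glo luminescence in the same ARE-bla HepG2 plates, after 16 h compound exposure and a 2 h beta-lactamase substrate step.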

[10] = qHTS assay for cell viability of HEK293 cells (AID 743288); settings: ATP luminescence (CellTiter-Glo), 18 h, active compounds read low; note: % is set by controls: 0 for no effect and ±100 for the full control effect; nearly all actives have a fitted effect of over 50% in size
Summary of the method: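 Luminescent ATP quantitation served as the viability read-out. Cells (parental HEK293, 2,000/well) received compounds after at least 5 h at 37 C and were exposed for 18 h before a 30 min room-temperature reagent step.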

[11] = qHTS assay for cell viability of the p53RE-bla HCT-116 cell line (AID 743292); note: % is set by controls: 0 for no effect and ±100 for the full control effect; nearly all actives have a fitted effect of over 55% in size
Summary of the method: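 Compound-exposed HCT-116 (p53RE-bla) cells, 4,000 per well, were kept 16 h at 37 C following a 5 h preincubation. Cell number was estimated from total ATP by CellTiter-Glo luminescence read after 30 min at room temperature.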

[12] = biological target: Nuclear receptor subfamily 1 group I member 2 (Rattus norvegicus) (UniProt Q9R1A7); experiment: qHTS assay for small molecule activators of the rat pregnane X receptor (rPXR) signaling pathway (AID 651751; call rule not given here; note: 0% is about no effect); settings: rPXR reporter cells, luciferase (One-Glo), 24 h
[13] = qHTS assay for small molecule activators of the human pregnane X receptor (PXR) signaling pathway (AID 720659; call rule not given here; note: 0% is about no effect)
[14] = qHTS assay for small molecule antagonists of the retinoid-related orphan receptor gamma (ROR-gamma) signaling pathway - cell viability counter screen (AID 720652; active = well fitted curve in the direction sought with a large enough effect in the repeat runs; an effect the other way counts as inactive or inconclusive;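 note: series mostly up to about 92 µM; compound exposure lasted 16 hr before ATP read; % is set by controls: 0 for no effect and ±100 for the full control effect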)
Summary of the method: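 Luminescence from CellTiter-Glo after 30 min at room temperature reported cellular ATP as the cytotoxicity measure. Cells were the CHO reporter line with doxycycline-induced ROR-gamma expression, exposed to compound for 16 hr at 37 C.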

Sequence of Tumor necrosis factor (Homo sapiens) (P01375 whole entry, looked up): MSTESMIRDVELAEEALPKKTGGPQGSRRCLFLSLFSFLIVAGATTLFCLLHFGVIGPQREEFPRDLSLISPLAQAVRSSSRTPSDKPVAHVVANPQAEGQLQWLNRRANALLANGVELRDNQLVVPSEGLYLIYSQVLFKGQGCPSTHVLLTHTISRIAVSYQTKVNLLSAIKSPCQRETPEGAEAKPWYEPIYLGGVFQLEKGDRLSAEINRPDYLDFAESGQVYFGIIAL
Sequence of Nuclear receptor subfamily 1 group I member 2 (Rattus norvegicus) (Q9R1A7 whole entry, looked up): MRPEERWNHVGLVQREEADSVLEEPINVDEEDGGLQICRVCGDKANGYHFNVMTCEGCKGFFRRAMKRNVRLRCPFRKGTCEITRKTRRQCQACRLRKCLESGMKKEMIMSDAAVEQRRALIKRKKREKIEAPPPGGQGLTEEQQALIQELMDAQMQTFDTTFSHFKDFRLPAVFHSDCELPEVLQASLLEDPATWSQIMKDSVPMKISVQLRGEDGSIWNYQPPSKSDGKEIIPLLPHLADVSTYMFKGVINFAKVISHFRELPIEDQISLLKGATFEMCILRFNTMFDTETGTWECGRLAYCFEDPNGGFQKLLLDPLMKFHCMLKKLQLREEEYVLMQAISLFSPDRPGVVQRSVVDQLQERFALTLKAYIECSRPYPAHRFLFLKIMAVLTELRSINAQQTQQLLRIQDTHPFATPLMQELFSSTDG
Sequence of Nuclear receptor ROR-gamma (Homo sapiens) (P51449 whole entry, looked up): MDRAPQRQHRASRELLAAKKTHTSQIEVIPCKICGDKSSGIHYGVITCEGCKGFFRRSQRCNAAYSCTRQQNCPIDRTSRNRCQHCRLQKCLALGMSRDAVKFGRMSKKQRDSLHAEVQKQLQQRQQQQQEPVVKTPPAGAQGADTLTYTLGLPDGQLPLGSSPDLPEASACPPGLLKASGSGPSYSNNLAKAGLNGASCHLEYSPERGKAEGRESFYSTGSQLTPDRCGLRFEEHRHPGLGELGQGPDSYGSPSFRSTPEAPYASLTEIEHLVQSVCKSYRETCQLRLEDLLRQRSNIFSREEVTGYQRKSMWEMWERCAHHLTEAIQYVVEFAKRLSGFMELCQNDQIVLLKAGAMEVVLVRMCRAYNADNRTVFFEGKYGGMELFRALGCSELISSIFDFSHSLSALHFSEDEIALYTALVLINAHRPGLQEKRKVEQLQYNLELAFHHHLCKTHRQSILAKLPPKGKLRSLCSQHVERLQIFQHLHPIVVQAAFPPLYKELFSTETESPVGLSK
Sequence of Peroxisome proliferator-activated receptor alpha (Homo sapiens) (Q07869 whole entry, looked up): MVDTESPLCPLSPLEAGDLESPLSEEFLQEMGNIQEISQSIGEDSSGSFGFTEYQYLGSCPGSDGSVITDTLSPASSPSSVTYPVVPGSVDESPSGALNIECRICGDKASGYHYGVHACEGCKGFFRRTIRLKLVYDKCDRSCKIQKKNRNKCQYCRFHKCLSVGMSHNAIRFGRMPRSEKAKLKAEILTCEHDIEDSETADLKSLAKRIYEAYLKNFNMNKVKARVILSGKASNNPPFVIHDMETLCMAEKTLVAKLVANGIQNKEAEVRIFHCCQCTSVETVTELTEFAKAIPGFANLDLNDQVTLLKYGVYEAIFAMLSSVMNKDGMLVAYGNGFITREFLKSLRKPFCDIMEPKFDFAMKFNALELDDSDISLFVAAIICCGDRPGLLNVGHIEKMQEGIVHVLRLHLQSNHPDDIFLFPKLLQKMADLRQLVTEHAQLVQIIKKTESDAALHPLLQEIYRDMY

NC(=O)/N=N/C(N)=O
inactive: Potency [1] | Potency [2] | Potency [3] | Potency [4] | activation [5] -0.307% | max response [6] -8.1% | Potency [7] | outcome [8] | max response [9] 19.2% | max response [10] 1.54% | Potency [11] | max response [12] -0.787% | outcome [13]

C=Cc1ccccn1
inactive: Potency [1] | Potency [2] | Potency [3] | Potency [4] | activation [5] 0.147% | max response [6] 0.108% | Potency [7] | outcome [8] | Potency [14] | max response [9] -6.91% | max response [10] 3.38% | Potency [11] | max response [12] 2.42% | outcome [13]

Cc1cccc(C(=O)O)c1[N+](=O)[O-]
inactive: Potency [1] | Potency [2] | Potency [3] | Potency [4] | activation [5] 1.97% | max response [6] -1.91% | Potency [7] | outcome [8] | Potency [14] | max response [9] 5.5% | max response [10] -1.21% | Potency [11] | max response [12] -0.47% | outcome [13]

Cc1ccc2cccnc2c1
inactive: Potency [1] | Potency [2] | Potency [3] | Potency [4] | activation [5] 0.306% | max response [6] -8.31% | Potency [7] | outcome [8] | Potency [14] | max response [9] 0.459% | max response [10] 6.13% | Potency [11] | max response [12] -2.67%

Cc1ccccc1C#N
inactive: Potency [1] | Potency [2] | Potency [3] | Potency [4] | activation [5] 3.69% | max response [6] -1.24% | Potency [7] | outcome [8] | Potency [14] | max response [9] -8.58% | Potency [11] | max response [12] -0.838% | outcome [13]

ON=C1CCCCC1
inactive: Potency [1] | Potency [2] | Potency [3] | Potency [4] | activation [5] 0.388% | max response [6] 1.6% | Potency [7] | outcome [8] | Potency [14] | max response [9] 5.44% | max response [10] 1.04% | Potency [11] | max response [12] 3.07% | outcome [13]

BrC/C=C/CBr
inactive: Potency [1] | Potency [2] | Potency [3] | Potency [4] | activation [5] 0.145% | max response [6] 3.19% | Potency [7] | outcome [8] | Potency [14] | max response [9] -9.49% | max response [10] -11% | Potency [11] | max response [12] -0.603%

CC/C(C)=N/O
inactive: Potency [1] | Potency [2] | Potency [3] | Potency [4] | max response [6] 1.72% | Potency [7] | outcome [8] | Potency [14] | max response [9] -8.91% | max response [10] 6.15% | Potency [11] | max response [12] 5.17% | outcome [13]

c1ccc2c(c1)Oc1ccccc1S2
inactive: Potency [1] | Potency [2] | Potency [3] | Potency [4] | max response [6] -0.0488% | Potency [7] | outcome [8] | Potency [14] | max response [9] 6.9% | max response [10] 0.655% | Potency [11] | max response [12] -3.68% | outcome [13]

Cc1cc(C)c(N)cc1C
inactive: Potency [1] | Potency [2] | Potency [3] | Potency [4] | activation [5] 1.62% | max response [6] -4.75% | outcome [8] | Potency [14] | max response [9] 7.8% | max response [10] -5.87% | Potency [11] | max response [12] 3.48% | outcome [13]

CC1(N)CCC(C(C)(C)N)CC1 (stereo not given)
inactive: Potency [1] | Potency [2] | Potency [3] | Potency [4] | max response [6] 0.74% | Potency [7] | outcome [8] | Potency [14] | max response [9] 1.22% | max response [10] 3.33% | Potency [11] | max response [12] 1.15% | outcome [13]

O=C(O)c1ccccc1Cl
inactive: Potency [1] | Potency [2] | Potency [3] | Potency [4] | activation [5] -2.05% | Potency [7] | outcome [8] | Potency [14] | max response [9] -0.91% | max response [10] -4.79% | Potency [11] | max response [12] 1.04% | outcome [13]

CC1CCC2CC1C2(C)C (stereo not given)
inactive: Potency [1] | Potency [2] | Potency [3] | Potency [4] | max response [6] -3.48% | Potency [7] | outcome [8] | Potency [14] | max response [9] 1.21% | max response [10] -8.03% | Potency [11] | max response [12] -2.72% | outcome [13]

Cc1ccc(N(C)C)cc1
inactive: Potency [1] | Potency [2] | Potency [3] | Potency [4] | activation [5] 6.07% | max response [6] 2.84% | outcome [8] | Potency [14] | max response [9] -14.6% | max response [10] -14.6% | Potency [11] | max response [12] 1.14% | outcome [13]

CCCCC=O
inactive: Potency [1] | Potency [2] | Potency [3] | Potency [4] | max response [6] -1.36% | Potency [7] | outcome [8] | Potency [14] | max response [9] -1.82% | max response [10] -6.95% | Potency [11] | max response [12] -1.64% | outcome [13]

Cc1cccc(C)c1[N+](=O)[O-]
inactive: Potency [1] | Potency [2] | Potency [3] | Potency [4] | activation [5] -1.35% and 15.8% | Potency [7] | outcome [8] | Potency [14] | max response [9] -4.95% and -2.18% | Potency [11] | max response [12] 1.64% and 13.2% | outcome [13]
